# Laboratory results from PMC12864922, “TDP-43 directly inhibits mRNA accumulation in neurites through modulation of mRNA stability”.
# Positions count from the first letter of the chain named. Whole data set: some 9,900 sequences, median “r (bound/input frequency ratio)” near 0.7, cut for the highest 2% near 6.5. The sample holds the highest values, similar sequences and a random draw of the others, so the mix is not that of the screen.
# B1: ENSMUSG00000004113.301|Cacna1b (ssRNA)
# RNA: GGGAGUUCUACAGUCCGACGAUCGCUUCGAUAUCCGCAUGCUAAGGCACUCCUUGGUGUGGUCUCUCUGUUUUGAAACUUCUGAUGACUUCUUGGUGGCUUGUUGUCUUCUACCCCAUGUUUCUCACAGGAUCUGUGUGUGUGUGUGUGUGUGUGUGUGUGUGUGUGUGUGUGUGUGUUAGCAUGUGUGUAUUAGCGUGUGUGAGUGUGUGAGCAUGCACGAGUCAUAGGAGAUGCAGGUGUAUGUGUGUGGUGUGCAUAUGUGUAUGUGUGUGUGUGUGUGUGUGUGUGUAGGUGUGUUCAGCUCUUGCGGUCGCACUAGUGUGGAAUUCUCGGGUGUCAAGG
# B2: ENSMUSG00000090935.77|Synj2bp|54:58 (ssRNA)
# RNA: GGGAGUUCUACAGUCCGACGAUCGCUUCGAUAUCCGCAUGCUACUUUGUCAGCAUAGGCAGGAGUCCUUUAGGAUUUCUGCCUAUCAGUAAAAGAACAUACUAACCCAAGUUCUACCUUCAGUGGAUUAAAGUUUCAUUAAGUGAAAAUGGAAAGAAAGUAGAAUUACUUGGUAAGAGGCCAAAUGAGGAUACAGAGGCUGAAGAAGAUUGAAAGGAGCUAGUGUAAACAAACAAACAAACAAACAAACAAAAAACCAAACCCCAAAACAAAAACAAAAACAAAACAAAAUUGGAGAAAGCAGCUCUUGCGGUCGCACUAGUGUGGAAUUCUCGGGUGUCAAGG
# B3: ENSMUSG00000090935.14|Synj2bp|150:154 (ssRNA)
# RNA: GGGAGUUCUACAGUCCGACGAUCGCUUCGAUAUCCGCAUGCUAGAGAGCAGUCAGAUAUGAACGGACGGGUGGAUUAUUUAGUCACGGAGGAAGAGAUCAACCUGACGAGAGGACCUUCGGGUAAAUGGCCAAGAUCUGAAGAACCUGCUGCACCAAGAUGCUGUAGACCUCUUCCGUAAUGCGGGAUGUGCACACACCCUGAGAGUACAGCACAGGUUACCAGUGCAGAAUGGACCUAUAGUACAUCGAGGUGAAGGAGAGCCAAGUGGAGUUCCUGUAGCUAUGGUGCUGCUACCAGUGUUCUCUUGCGGUCGCACUAGUGUGGAAUUCUCGGGUGUCAAGG
# B4: ENSMUSG00000090935.23|Synj2bp (ssRNA)
# RNA: GGGAGUUCUACAGUCCGACGAUCGCUUCGAUAUCCGCAUGCUAUCAACCUGACGAGAGGACCUUCGGGUAAAUGGCCAAGAUCUGAAGAACCUGCUGCACCAAGAUGCUGUAGACCUCUUCCGUAAUGCGGGAUGUGCUGUGUCCCUGAGAGUACAGCACAGGUUACCAGUGCAGAAUGGACCUAUAGUACAUCGAGGUGAAGGAGAGCCAAGUGGAGUUCCUGUAGCUAUGGUGCUGCUACCAGUGUUUGCCCUCACCAUGGUAGCAGUUUGGGCCUUCGUGAGAUACCGAAAGCAGCUUUGCUCUUGCGGUCGCACUAGUGUGGAAUUCUCGGGUGUCAAGG
# B5: ENSMUSG00000031028.306|Tub|133:137 (ssRNA)
# RNA: GGGAGUUCUACAGUCCGACGAUCGCUUCGAUAUCCGCAUGCUAAUUGCCAUCAGAGAACCCUCAGCGAGGUAGCCUUUGUUUACAGUCUAGUUUCUAGAGGGCAGUAGGACUUCCAUGCUGGGGCUGGCCUAUCUCCUGAUGAAAGAUUACAGUGCCAUCUCCUUCCCAUAGUUCACACACUGCCCUCCCUCCCUGACUUUAUAGGGAGAAAUCUCCUGACAUUAGAGGUGAUAGAAACCAGAGCUUUAGUCUAGUCAGGCUGUUUCUCUGGGUUGACAAGUUUAAGGUUGAACAGGCUGAUUCUCUUGCGGUCGCACUAGUGUGGAAUUCUCGGGUGUCAAGG
# B6: ENSMUSG00000004113.120|Cacna1b (ssRNA)
# RNA: GGGAGUUCUACAGUCCGACGAUCGCUUCGAUAUCCGCAUGCUAGGGACUUUCUGAGCCUCGUGGAGAGUGUGGUUUGUCCAAAUGUGUGGCAUGGGAGAUAGGGUACCCCUGAAAGCAAGGAAAGGAGCCCAGCUGUGGCCUGGUAGCACCUGCCGGCACCAGUGAUCUCACGUCUCUUGUGGUCUUGGAGUCAAAUAGCACAUGUAUGUAGAGAUGCGCUCAAGGGCCUGCCUUUCACCUACACUGUCACCAUAACAGGGACCAAAUCUGGAGGAUGUCCUUGCUGUUGAUUCUGGUUUUCACUCUUGCGGUCGCACUAGUGUGGAAUUCUCGGGUGUCAAGG
# B7: ENSMUSG00000061578.1213|Ksr2|85:89 (ssRNA)
# RNA: GGGAGUUCUACAGUCCGACGAUCGCUUCGAUAUCCGCAUGCUAUCUCACACCCCUGUCCCCGUCCCCUCCACCCCCCGGCAGCAUGCUUCACUCUAUGAAUGAGCCGCUGGGAUAUUGACAUGGAGAACACAUGAUGGAAAAAGCCUCCACACCCAACAUAACUCUCCAGAGAGAUAUUGAAAGUGAUGGGCAGAGAGUCUGACAAUGACCCAGGGGUCAUUGUGAGUCCUAGGCUGAAUCUGUAAUGGGGUCCAAAGUGCAGGAGAGACUGCAUUCACCUUGUUGGUGGGGUGGGGCUUCUUCUCUUGCGGUCGCACUAGUGUGGAAUUCUCGGGUGUCAAGG
# B8: ENSMUSG00000061578.1433|Ksr2 (ssRNA)
# RNA: GGGAGUUCUACAGUCCGACGAUCGCUUCGAUAUCCGCAUGCUACUCACUCAUUGCCAACAUGUUGCUGGGAAAGAAUAUUUGAUUUAGAUGCCAAUCAGGAAGGCAAGUAGGAUGGAUGGAUGAGUGAGUGGAUAGGUAGGUAUAUAAAUGGAUGGAUGGGUGAUGGAUGGGUAAAUGAAUGGAUAGGUAUGUGAAUGAAUGGAUGAUGGAUGAAUGGAUGGGUAGGUGGGUAGAUAGGUAUAUGAAUGAAUGGAUGAAUGGAUGGGUGAAUGGAUGGAUAGGUAUGUGAAUAAAUGGAUGGACUCUUGCGGUCGCACUAGUGUGGAAUUCUCGGGUGUCAAGG
# B9: ENSMUSG00000061578.1429|Ksr2 (ssRNA)
# RNA: GGGAGUUCUACAGUCCGACGAUCGCUUCGAUAUCCGCAUGCUAAGAUCUGUCUUGCUCUCUGUCUCUCUCACUCAUUGCCAACAUGUUGCUGGGAAAGAAUAUUUGAUUUAGAUGCCAAUCAGGAAGGCAAGUAGGAUGGAUGGAUGAGUGAGUGGAUAGGUAGGUAUAUAAAUGGAUGGAUGGGUGAUGGAUGGGUAAAUGAAUGGAUAGGUAUGUGAAUGAAUGGAUGAUGGAUGAAUGGAUGGGUAGGUGGGUAGAUAGGUAUAUGAAUGAAUGGAUGAAUGGAUGGGUGAAUGGAUGGACUCUUGCGGUCGCACUAGUGUGGAAUUCUCGGGUGUCAAGG
# B10: ENSMUSG00000061578.1432|Ksr2 (ssRNA)
# RNA: GGGAGUUCUACAGUCCGACGAUCGCUUCGAUAUCCGCAUGCUAGUCUCUCUCACUCAUUGCCAACAUGUUGCUGGGAAAGAAUAUUUGAUUUAGAUGCCAAUCAGGAAGGCAAGUAGGAUGGAUGGAUGAGUGAGUGGAUAGGUAGGUAUAUAAAUGGAUGGAUGGGUGAUGGAUGGGUAAAUGAAUGGAUAGGUAUGUGAAUGAAUGGAUGAUGGAUGAAUGGAUGGGUAGGUGGGUAGAUAGGUAUAUGAAUGAAUGGAUGAAUGGAUGGGUGAAUGGAUGGAUAGGUAUGUGAAUAAAUGCUCUUGCGGUCGCACUAGUGUGGAAUUCUCGGGUGUCAAGG
# B11: ENSMUSG00000061578.1434|Ksr2|139:143;234:238 (ssRNA)
# RNA: GGGAGUUCUACAGUCCGACGAUCGCUUCGAUAUCCGCAUGCUACAUUGCCAACAUGUUGCUGGGAAAGAAUAUUUGAUUUAGAUGCCAAUCAGGAAGGCAAGUAGGAUGGAUGGAUGAGUGAGUGGAUAGGUAGGUAUAUAAAUGGAUGGAUGGGUGAUGGAUGGGUAAAUGAAUGGAUAGCAUACUGAAUGAAUGGAUGAUGGAUGAAUGGAUGGGUAGGUGGGUAGAUAGGUAUAUGAAUGAAUGGAUGAAUGGAUGGGUGAAUGGAUGGAUAGCAUACUGAAUAAAUGGAUGGAUGGAUGCUCUUGCGGUCGCACUAGUGUGGAAUUCUCGGGUGUCAAGG
# B12: ENSMUSG00000061578.1430|Ksr2|163:167 (ssRNA)
# RNA: GGGAGUUCUACAGUCCGACGAUCGCUUCGAUAUCCGCAUGCUAGUCUUGCUCUCUGUCUCUCUCACUCAUUGCCAACAUGUUGCUGGGAAAGAAUAUUUGAUUUAGAUGCCAAUCAGGAAGGCAAGUAGGAUGGAUGGAUGAGUGAGUGGAUAGGUAGGUAUAUAAAUGGAUGGAUGGGUGAUGGAUGGGUAAAUGAAUGGAUAGCAUACUGAAUGAAUGGAUGAUGGAUGAAUGGAUGGGUAGGUGGGUAGAUAGGUAUAUGAAUGAAUGGAUGAAUGGAUGGGUGAAUGGAUGGAUAGGUACUCUUGCGGUCGCACUAGUGUGGAAUUCUCGGGUGUCAAGG
# B13: ENSMUSG00000061578.1432|Ksr2|151:155;246:250 (ssRNA)
# RNA: B10 RNA with G194C, U195A, A196U, U197A, G198C, G289C, U290A, A291U, U292A, G293C
# B14: ENSMUSG00000061578.1431|Ksr2|157:161;252:256 (ssRNA)
# RNA: GGGAGUUCUACAGUCCGACGAUCGCUUCGAUAUCCGCAUGCUACUCUCUGUCUCUCUCACUCAUUGCCAACAUGUUGCUGGGAAAGAAUAUUUGAUUUAGAUGCCAAUCAGGAAGGCAAGUAGGAUGGAUGGAUGAGUGAGUGGAUAGGUAGGUAUAUAAAUGGAUGGAUGGGUGAUGGAUGGGUAAAUGAAUGGAUAGCAUACUGAAUGAAUGGAUGAUGGAUGAAUGGAUGGGUAGGUGGGUAGAUAGGUAUAUGAAUGAAUGGAUGAAUGGAUGGGUGAAUGGAUGGAUAGCAUACUGAACUCUUGCGGUCGCACUAGUGUGGAAUUCUCGGGUGUCAAGG
# B15: ENSMUSG00000061578.1433|Ksr2|145:149;240:244 (ssRNA)
# RNA: B8 RNA with G188C, U189A, A190U, U191A, G192C, G283C, U284A, A285U, U286A, G287C
# B16: ENSMUSG00000061578.1430|Ksr2 (ssRNA)
# RNA: B12 RNA with C206G, A207U, U208A, A209U, C210G
# Target: TDP-43 (Homo sapiens, UniProt Q13148 1-414)
# Test: RNA Bind-n-Seq with designed 260-mer pool; 25 mM Tris-HCl, 150 mM KCl, 3 mM MgCl2, BSA (printed 500 mg/mL), 20 units/mL SUPERase IN; pH not stated; 500 nM RNA pool, 1 h, 4 C; TDP-43 5, 50, 500 nM; high values mean tight binding
# Conditions: protein: recombinant; tags: SBP (GST cleaved off with PreScission; pGEX-GST-SBP)
# How it was run: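 Duplicate measurements used two independent batches of recombinant SBP-tagged TDP-43, which was captured on streptavidin beads at 5, 50 or 500 nM. The beads were incubated with 500 nM of an in vitro-transcribed 260-nt 3′ UTR oligo pool for 1 h at 4 °C in 25 mM Tris-HCl, 150 mM KCl, 3 mM MgCl2, BSA and SUPERase IN. After washing, biotin elution, reverse transcription, PCR amplification and sequencing, binding was expressed as R: each oligo's normalized read abundance in the bound sample over its abundance in input.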
# Sequence of TDP-43 (Q13148 whole entry): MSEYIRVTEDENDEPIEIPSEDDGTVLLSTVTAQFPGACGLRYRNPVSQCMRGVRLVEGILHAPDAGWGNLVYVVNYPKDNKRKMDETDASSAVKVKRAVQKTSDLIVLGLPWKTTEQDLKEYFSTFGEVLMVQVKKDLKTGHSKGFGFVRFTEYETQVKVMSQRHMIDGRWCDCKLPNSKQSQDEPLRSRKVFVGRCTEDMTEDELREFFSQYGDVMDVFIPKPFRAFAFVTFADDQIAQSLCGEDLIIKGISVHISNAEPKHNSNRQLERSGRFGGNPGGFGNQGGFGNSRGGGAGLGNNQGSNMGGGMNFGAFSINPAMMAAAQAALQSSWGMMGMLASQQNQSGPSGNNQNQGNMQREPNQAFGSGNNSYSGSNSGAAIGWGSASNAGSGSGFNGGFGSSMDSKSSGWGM
row,Binder,binding signal
1,B1,5.79 R (bound/input frequency ratio)
2,B2,0.449 R (bound/input frequency ratio)
3,B3,2.14 R (bound/input frequency ratio)
4,B4,1.15 R (bound/input frequency ratio)
5,B5,0.368 R (bound/input frequency ratio)
6,B6,1.21 R (bound/input frequency ratio)
7,B7,0.376 R (bound/input frequency ratio)
8,B8,6.35 R (bound/input frequency ratio)
9,B9,4.48 R (bound/input frequency ratio)
10,B10,6.18 R (bound/input frequency ratio)
11,B11,3.79 R (bound/input frequency ratio)
12,B12,5.26 R (bound/input frequency ratio)
13,B13,5.51 R (bound/input frequency ratio)
14,B14,7.04 R (bound/input frequency ratio)
15,B15,7.14 R (bound/input frequency ratio)
16,B16,6.58 R (bound/input frequency ratio)
